# ± gives the standard deviation of the averaged measurements.
# System: A549
# Experiment: relative viability (normalised to negative control = 1, bortezomib = 0) (fraction); higher = less cytotoxic
# Settings: inflammatory serum-free RHB-A with cytokines + LPS, 5 d + 24 h CellTiter-Blue
# [1] = compound 30 nM, GSK126 pretreatment: 5 uM GSK126
# [2] = compound 30 nM, GSK126 pretreatment: none (vehicle)
# [3] = compound 300 nM, GSK126 pretreatment: 5 uM GSK126
# [4] = compound 300 nM, GSK126 pretreatment: none (vehicle)
Structure (SMILES),relative viability [1],relative viability [2],relative viability [3],relative viability [4]
"O=NN(CCCl)C(=O)NC1CCCCC1 [Lomustine, CCNU; Lomustine]",0.967 ± 0.15,0.973 ± 0.15,1.03 ± 0.11,0.976 ± 0.079
CN(Cc1cnc2nc(N)nc(N)c2n1)c1ccc(C(=O)N[C@@H](CCC(=O)O)C(=O)O)cc1 [Methotrexate hydrate; Methotrexate],0.813 ± 0.055,0.84 ± 0.052,0.797 ± 0.17,0.947 ± 0.086
Nc1nc2[nH]cnc2c(=S)[nH]1 [Thioguanine],0.978 ± 0.039,0.929 ± 0.043,0.917 ± 0.045,1 ± 0.073
O=C(NOC[C@H](O)CO)c1ccc(F)c(F)c1Nc1ccc(I)cc1F,0.213 ± 0.035,0.291 ± 0.011,0.108 ± 0.017,0.112 ± 0.0091
O=C(NC1CCNCC1)c1n[nH]cc1NC(=O)c1c(Cl)cccc1Cl,0.969 ± 0.17,0.924 ± 0.074,0.0464 ± 0.029,0.136 ± 0.057
CNC(=O)c1c(F)cccc1Nc1nc(Nc2cc3c(cc2OC)CCN3C(=O)CN(C)C)nc2[nH]ccc12,0.762 ± 0.059,0.792 ± 0.067,0.295 ± 0.019,0.431 ± 0.015
CO[C@H]1C[C@@H]2CC[C@@H](C)[C@@](O)(O2)C(=O)C(=O)N2CCCC[C@H]2C(=O)O[C@H]([C@H](C)C[C@@H]2CC[C@@H](OC(=O)C(C)(CO)CO)[C@H](OC)C2)CC(=O)[C@H](C)/C=C(\C)[C@@H](O)[C@@H](OC)C(=O)[C@H](C)C[C@H](C)/C=C/C=C/C=C/1C [CCI-779; Temsirolimus],0.532 ± 0.038,0.541 ± 0.034,0.46 ± 0.069,0.531 ± 0.028
Cc1[nH]c(/C=C2\C(=O)Nc3ccc(S(=O)(=O)N(C)c4cccc(Cl)c4)cc32)c(C)c1C(=O)N1CCN(C)CC1,0.89 ± 0.053,0.887 ± 0.099,1.03 ± 0.01,1.03 ± 0.01

# From the supplement of paper PMC6279402
